From the supplement of paper PMC12494721
Where a name gives a salt, the structure may show the parent alone.

Columns and labels:
Conditions in all cases: incubation time: 27 h, anaerobic, 37 °C;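 for the amine columns active = adjusted P below 0.05 in both replicates with a change the same way and a mean fold change under 0.8 or over 1.25; inactive = the rest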
[1] = tested on: Clostridium sporogenes DSM 1664; experiment: growth (OD595) fold change vs plate DMSO controls (fold change (ratio)); higher = more growth
Outline: (§1)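 The reported measure is growth: the fold change against the median of DMSO controls on the plate. Absorbance at 595 nm from anaerobic 96-well mGAM cultures grown for 27 h at 37 °C was blank-subtracted, corrected for background with 20 µM compound solutions in water, and converted to OD with a calibration factor of 5. Fold changes above 1.5 appear as NA, and values are the mean of 2 biological replicates.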

Escherichia coli IAI1 [2] = experiment: as above
Outline: as §1

[3] = tested on: Klebsiella aerogenes DSM 30053; experiment: as above
Outline: as §1

[4] = tested on: Ruminococcus gnavus DSM 108212; experiment: as above
Outline: as §1

[5] = tested on: Klebsiella aerogenes DSM 30053; experiment: fold change of Histamine concentration vs plate DMSO controls (fold change (ratio)); higher = more amine produced, active = hit call of the paper (significant change in both replicates, either direction)
Outline: (§2)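 Each value is the fold change relative to DMSO-only wells on the same plate. Four gut bacterial strains were grown anaerobically in mGAM at 37 °C for 27 h in 80 µL wells, starting at OD 0.1 before a 1:1 dilution, with compounds at 20 µM final (sweeteners 50 µM). Whole cultures were extracted with cold acetonitrile/methanol containing 0.1% formic acid, centrifuged, and amines were quantified by LC–triple-quadrupole MS (dynamic MRM) against external calibration curves with within-batch drift correction. Values are means of 2 biological replicates.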

[6] = tested on: Clostridium sporogenes DSM 1664; experiment: fold change of Tryptamine concentration vs plate DMSO controls (fold change (ratio)); higher = more amine produced, active = hit call of the paper (significant change in both replicates, either direction)
Outline: as §2

[7] = tested on: Ruminococcus gnavus DSM 108212; experiment: as above
Outline: as §2

Escherichia coli IAI1 [8] = experiment: fold change of Putrescine concentration vs plate DMSO controls (fold change (ratio)); higher = more amine produced, active = hit call of the paper (significant change in both replicates, either direction)
Outline: as §2

[9] = tested on: Klebsiella aerogenes DSM 30053; experiment: as above
Outline: as §2

Escherichia coli IAI1 [10] = experiment: fold change of Cadaverine concentration vs plate DMSO controls (fold change (ratio)); higher = more amine produced, active = hit call of the paper (significant change in both replicates, either direction)
Outline: as §2

[11] = tested on: Klebsiella aerogenes DSM 30053; experiment: as above
Outline: as §2

[12] = tested on: Ruminococcus gnavus DSM 108212; experiment: fold change of 2-Phenylethylamine concentration vs plate DMSO controls (fold change (ratio)); higher = more amine produced, active = hit call of the paper (significant change in both replicates, either direction)
Outline: as §2

Structure (SMILES)	growth [1]	growth (Escherichia coli IAI1 [2])	growth [3]	growth [4]	fold change of Histamine concentration [5]	fold change of Tryptamine concentration [6]	fold change of Tryptamine concentration [7]	fold change of Putrescine concentration (Escherichia coli IAI1 [8])	fold change of Putrescine concentration [9]	fold change of Cadaverine concentration (Escherichia coli IAI1 [10])	fold change of Cadaverine concentration [11]	fold change of 2-Phenylethylamine concentration [12]
Nc1nnc(-c2cccc(Cl)c2Cl)c(N)n1 [Lamotrigine] (20 µM)	0.937	0.978	0.986	0.963	0.977 (inactive)	1.03 (inactive)	1.04 (inactive)	0.946 (inactive)	1.02 (inactive)	1.23 (inactive)	0.989 (inactive)	1.06 (inactive)
O=C1CN2Cc3c(ccc(Cl)c3Cl)N=C2N1 [Anagrelide] (20 µM)	0.955	1.11	1.05	1.14	0.845 (inactive)	1.03 (inactive)	1.02 (inactive)	1.05 (inactive)	0.986 (inactive)	1.16 (inactive)	1.01 (inactive)	0.962 (inactive)
CC(C(=O)O)c1ccc2c(c1)[nH]c1ccc(Cl)cc12 (stereo not drawn) [Carprofen] (20 µM)	1.05	1.02	0.996	1.1	1.07 (inactive)	0.958 (inactive)	1.03 (inactive)	1.05 (inactive)	0.99 (inactive)	1.03 (inactive)	0.995 (inactive)	1.06 (inactive)
CCOc1ccc2nc(S(N)(=O)=O)sc2c1 [Ethoxzolamide] (20 µM)	0.955	0.957	0.989	0.925	1.04 (inactive)	0.934 (inactive)	0.994 (inactive)	1.27 (inactive)	0.997 (inactive)	0.981 (inactive)	0.989 (inactive)	1 (inactive)
Cc1nc2ccccc2n1Cc1ccc(Cl)cc1 [Chlormidazole] (20 µM)	0.927	0.947	0.963	0.899	1.06 (inactive)	1 (inactive)	0.899 (inactive)	0.947 (inactive)	0.978 (inactive)	0.982 (inactive)	0.989 (inactive)	0.854 (inactive)
CCCNC(C)(C)C(=O)Nc1ccccc1C [Quatacaine] (20 µM)	1.01	0.991	0.979	0.952	1.01 (inactive)	1.01 (inactive)	1.05 (inactive)	0.994 (inactive)	1 (inactive)	0.951 (inactive)	0.997 (inactive)	1.04 (inactive)
C=C1C[C@@]23CC[C@H]4[C@@](C)(CCC[C@@]4(C)C(=O)O[C@@H]4O[C@H](CO)[C@@H](O)[C@H](O)[C@H]4O)[C@@H]2CC[C@]1(O[C@@H]1O[C@H](CO)[C@@H](O)[C@H](O)[C@H]1O[C@@H]1O[C@H](CO)[C@@H](O)[C@H](O)[C@H]1O)C3 [Stevioside] (50 µM)	0.957	1	0.995	0.976	0.984 (inactive)	0.986 (inactive)	0.947 (inactive)	0.989 (inactive)	0.863 (inactive)	1.04 (inactive)	1.1 (inactive)	0.971 (inactive)
CC(=O)Oc1ccccc1C(=O)O [Acetylsalicylic acid] (20 µM)	1.11	0.986	1.04	1.17	0.992 (inactive)	1.03 (inactive)	1.18 (inactive)	0.992 (inactive)	0.998 (inactive)	0.93 (inactive)	1.05 (inactive)	1.18 (inactive)
C[C@@H](O)[C@H]1C(=O)N2C(C(=O)O)=C(S[C@@H]3CN[C@H](C(=O)N(C)C)C3)[C@H](C)[C@H]12 [Meropenem] (20 µM)	0	0.0127	0.316	0	0.214 (active)	0.0316 (active)	0.0446 (active)	0.278 (active)	0.605 (active)	0.971 (inactive)	1.11 (inactive)	0.0459 (active)
CCCN1CCCC[C@H]1C(=O)Nc1c(C)cccc1C [Ropivacaine hydrochloride] (20 µM)	1.02	0.971	0.964	0.779	1.13 (inactive)	1.13 (inactive)	1.02 (inactive)	0.946 (inactive)	1.04 (inactive)	1.03 (inactive)	0.961 (inactive)	1.01 (inactive)
CCc1nn(CCCN2CCN(c3cccc(Cl)c3)CC2)c(=O)n1CCOc1ccccc1 [Nefazodone hydrochloride] (20 µM)	1.05	1.01	1.17	0.822	0.853 (inactive)	0.922 (inactive)	0.793 (active)	0.996 (inactive)	0.996 (inactive)	1.03 (inactive)	1.03 (inactive)	0.824 (inactive)
CCN(CC)C(=O)Nc1ccc(OCC(O)CNC(C)(C)C)c(C(C)=O)c1 (stereo not drawn) [Celiprolol hydrochloride] (20 µM)	1.03	0.981	0.953	0.712	1.09 (inactive)	0.988 (inactive)	1.02 (inactive)	1 (inactive)	1.01 (inactive)	1.02 (inactive)	0.988 (inactive)	1.04 (inactive)
CO[C@@H]1[C@@H](O[C@@H]2O[C@H](C)[C@@H](O[C@H]3C[C@@](C)(O)[C@@H](OC(=O)CC(C)C)[C@H](C)O3)[C@H](N(C)C)[C@H]2O)[C@@H](CC=O)C[C@@H](C)[C@@H](O)/C=C/C=C/C[C@@H](C)OC(=O)C[C@H]1OC(C)=O [Josamycin] (20 µM)	0.00305	0.881	0.953	0.124	0.572 (inactive)	0.0546 (active)	0.135 (active)	0.708 (inactive)	1.08 (inactive)	1.34 (active)	1.06 (inactive)	0.116 (active)
CC(=O)OC(C)C[N+](C)(C)C (stereo not drawn) [Methacholine chloride] (20 µM)	0.962	1.02	0.965	0.97	0.992 (inactive)	1.01 (inactive)	1.06 (inactive)	1.09 (inactive)	1 (inactive)	0.985 (inactive)	0.989 (inactive)	1.08 (inactive)
CC(=O)Oc1ccc(C(c2ccc(OC(C)=O)cc2)c2ccccn2)cc1 [Bisacodyl] (20 µM)	0.976	0.978	0.993	0.731	1.06 (inactive)	0.942 (inactive)	0.988 (inactive)	0.967 (inactive)	1.02 (inactive)	1 (inactive)	0.998 (inactive)	0.954 (inactive)
CC(NCCC(c1ccccc1)c1ccccc1)c1ccccc1 (stereo not drawn) [Fendiline hydrochloride] (20 µM)	0.961	0.952	0.98	1.09	1.06 (inactive)	0.941 (inactive)	0.888 (inactive)	1.18 (inactive)	1.03 (inactive)	0.196 (active)	0.998 (inactive)	0.98 (inactive)
O=C(O)/C=C/c1ccc(Cn2ccnc2)cc1 [Ozagrel hydrochloride] (20 µM)	0.923	0.982	0.994	0.975	1.02 (inactive)	1.01 (inactive)	1.04 (inactive)	1.01 (inactive)	0.993 (inactive)	1.01 (inactive)	0.986 (inactive)	0.999 (inactive)
C#CCN(C)Cc1ccccc1 [Pargyline hydrochloride] (20 µM)	0.983	0.989	1.03	0.999	0.983 (inactive)	1.01 (inactive)	1.01 (inactive)	0.99 (inactive)	1.01 (inactive)	1 (inactive)	1.01 (inactive)	0.995 (inactive)
NC(=O)c1cn(Cc2c(F)cccc2F)nn1 [Rufinamide] (20 µM)	0.904	0.974	1.01	0.922	0.998 (inactive)	0.969 (inactive)	1.02 (inactive)	0.999 (inactive)	0.995 (inactive)	0.98 (inactive)	0.985 (inactive)	1.02 (inactive)
C[C@H](O)[C@H](O)[C@H]1CNc2[nH]c(N)nc(=O)c2N1 [Sapropterin dihydrochloride] (20 µM)	1.12	0.893	0.928	0.813	0.931 (inactive)	0.972 (inactive)	0.945 (inactive)	1.01 (inactive)	1.01 (inactive)	1.03 (inactive)	1.01 (inactive)	0.911 (inactive)
CC1(C)S[C@@H]2[C@H](NC(=O)[C@H](N)c3ccccc3)C(=O)N2[C@H]1C(=O)OC1OC(=O)c2ccccc21 (stereo partly drawn) [Talampicillin hydrochloride] (20 µM)	0	0.00609	0.378	0.146	0.797 (active)	0.0102 (active)	0.0823 (active)	0.252 (active)	0.971 (inactive)	0.867 (inactive)	1.13 (inactive)	0.0586 (active)
Cn1cc(C(=O)[C@@H]2CCc3[nH]cnc3C2)c2ccccc21 [Ramosetron hydrochloride] (20 µM)	0.928	0.966	1	0.964	0.964 (inactive)	1.02 (inactive)	1 (inactive)	0.969 (inactive)	1.01 (inactive)	1.11 (inactive)	0.997 (inactive)	1.04 (inactive)
Cc1ccccc1C(OCCN(C)C)c1ccccc1 (stereo not drawn) [Orphenadrine hydrochloride] (20 µM)	0.998	1.02	0.938	1.09	0.902 (inactive)	1.34 (inactive)	1.07 (inactive)	1.07 (inactive)	0.895 (inactive)	1.04 (inactive)	1.03 (inactive)	1.16 (inactive)
CN[C@H](CC(C)C)C(=O)N[C@H]1C(=O)N[C@@H](CC(N)=O)C(=O)N[C@H]2C(=O)N[C@H]3C(=O)N[C@H](C(=O)N[C@H](C(=O)O)c4cc(O)cc(O)c4-c4cc3ccc4O)[C@H](O)c3ccc(c(Cl)c3)Oc3cc2cc(c3O[C@@H]2O[C@H](CO)[C@@H](O)[C@H](O)[C@H]2O[C@H]2C[C@](C)(N)[C@H](O)[C@H](C)O2)Oc2ccc(cc2Cl)[C@H]1O [Vancomycin hydrochloride] (20 µM)	0	1.06	1.01	0.17	1.07 (inactive)	0.0328 (active)	0.0491 (active)	1.01 (inactive)	1.04 (inactive)	0.953 (inactive)	0.998 (inactive)	0.0538 (active)
